Data published in the supplement of paper PMC10849652.
The full data set covers some 7,900 targets. This sample favours those with a hit. About 0.6% of all pairs of compound and target were hits.

Compound: C1COCCN1CCN2C3=CC=CC=C3N=C2NC(=O)C4=CC(=CC=C4)[N+](=O)[O-] [IRAK-1-4 Inhibitor I]
Assay: log2 fold change, soluble protein after heating vs DMSO (PISA); higher = thermal stabilisation; K562 cells, 10 uM, 30 min; active = over 0.2 and 3.5 SD of the protein, either way, in both replicates (recomputed)
How it was run: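 Soluble protein was defined as the supernatant after 21,000xg for 90 min. It came from K562 cells at 2×10^6 cells/mL given 10 μM compound for 30 min, heated in aliquots for 3 min across 48°C-58°C, pooled, and extracted in PBS with 0.5% NP-40 at 4°C, and was quantified by TMTpro 16plex LC-MS/MS with equalised channel sums. Thermal stability against control samples, from duplicates, is reported as log2 fold change.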

Sequence of UniProt Q5BKX5 (Q5BKX5 whole entry, looked up): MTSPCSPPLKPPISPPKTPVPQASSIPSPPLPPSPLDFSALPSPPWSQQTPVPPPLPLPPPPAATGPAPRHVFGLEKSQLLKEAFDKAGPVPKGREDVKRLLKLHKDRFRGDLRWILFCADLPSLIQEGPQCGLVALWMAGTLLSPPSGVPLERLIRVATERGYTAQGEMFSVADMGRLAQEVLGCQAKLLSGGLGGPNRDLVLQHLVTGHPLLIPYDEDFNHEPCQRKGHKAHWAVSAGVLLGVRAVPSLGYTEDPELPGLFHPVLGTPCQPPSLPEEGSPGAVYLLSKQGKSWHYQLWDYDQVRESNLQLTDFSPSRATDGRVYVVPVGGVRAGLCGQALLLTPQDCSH
Sequence of UniProt P24311 (P24311 whole entry, looked up): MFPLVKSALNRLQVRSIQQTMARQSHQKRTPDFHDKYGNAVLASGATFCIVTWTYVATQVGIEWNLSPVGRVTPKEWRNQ
Sequence of UniProt O75153 (O75153 whole entry, looked up): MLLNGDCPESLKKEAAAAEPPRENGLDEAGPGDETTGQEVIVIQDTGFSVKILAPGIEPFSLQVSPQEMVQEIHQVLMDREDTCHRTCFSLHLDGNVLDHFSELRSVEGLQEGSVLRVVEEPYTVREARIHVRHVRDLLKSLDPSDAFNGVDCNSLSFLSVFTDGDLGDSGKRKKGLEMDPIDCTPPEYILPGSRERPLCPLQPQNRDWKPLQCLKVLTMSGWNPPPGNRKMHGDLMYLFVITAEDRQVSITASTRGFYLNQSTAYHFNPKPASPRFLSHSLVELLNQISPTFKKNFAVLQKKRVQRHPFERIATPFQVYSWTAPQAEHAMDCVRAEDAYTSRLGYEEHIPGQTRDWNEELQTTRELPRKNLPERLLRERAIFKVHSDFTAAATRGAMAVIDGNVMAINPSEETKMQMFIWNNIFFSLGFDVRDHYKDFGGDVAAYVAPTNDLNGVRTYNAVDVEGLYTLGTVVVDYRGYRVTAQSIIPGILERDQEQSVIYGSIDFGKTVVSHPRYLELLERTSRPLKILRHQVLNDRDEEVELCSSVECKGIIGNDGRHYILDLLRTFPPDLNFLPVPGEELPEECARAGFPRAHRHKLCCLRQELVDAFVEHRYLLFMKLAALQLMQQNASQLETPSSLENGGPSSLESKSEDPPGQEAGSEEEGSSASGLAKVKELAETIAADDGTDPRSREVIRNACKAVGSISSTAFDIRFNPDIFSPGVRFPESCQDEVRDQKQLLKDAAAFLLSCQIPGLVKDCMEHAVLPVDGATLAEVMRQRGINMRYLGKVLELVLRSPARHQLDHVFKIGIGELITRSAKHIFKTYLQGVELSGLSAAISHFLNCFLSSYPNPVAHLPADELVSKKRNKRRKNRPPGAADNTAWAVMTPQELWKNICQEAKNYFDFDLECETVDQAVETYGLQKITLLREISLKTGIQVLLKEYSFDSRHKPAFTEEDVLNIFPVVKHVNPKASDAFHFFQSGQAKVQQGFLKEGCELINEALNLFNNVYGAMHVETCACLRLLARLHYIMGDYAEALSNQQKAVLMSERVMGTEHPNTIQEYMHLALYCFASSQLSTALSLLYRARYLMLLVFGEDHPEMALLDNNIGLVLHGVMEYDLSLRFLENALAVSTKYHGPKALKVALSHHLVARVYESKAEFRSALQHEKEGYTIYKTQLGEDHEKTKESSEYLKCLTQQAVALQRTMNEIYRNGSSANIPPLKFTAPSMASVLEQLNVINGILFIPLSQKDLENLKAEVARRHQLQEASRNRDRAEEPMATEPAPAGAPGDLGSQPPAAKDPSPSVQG
Sequence of UniProt Q13111 (Q13111 whole entry, looked up): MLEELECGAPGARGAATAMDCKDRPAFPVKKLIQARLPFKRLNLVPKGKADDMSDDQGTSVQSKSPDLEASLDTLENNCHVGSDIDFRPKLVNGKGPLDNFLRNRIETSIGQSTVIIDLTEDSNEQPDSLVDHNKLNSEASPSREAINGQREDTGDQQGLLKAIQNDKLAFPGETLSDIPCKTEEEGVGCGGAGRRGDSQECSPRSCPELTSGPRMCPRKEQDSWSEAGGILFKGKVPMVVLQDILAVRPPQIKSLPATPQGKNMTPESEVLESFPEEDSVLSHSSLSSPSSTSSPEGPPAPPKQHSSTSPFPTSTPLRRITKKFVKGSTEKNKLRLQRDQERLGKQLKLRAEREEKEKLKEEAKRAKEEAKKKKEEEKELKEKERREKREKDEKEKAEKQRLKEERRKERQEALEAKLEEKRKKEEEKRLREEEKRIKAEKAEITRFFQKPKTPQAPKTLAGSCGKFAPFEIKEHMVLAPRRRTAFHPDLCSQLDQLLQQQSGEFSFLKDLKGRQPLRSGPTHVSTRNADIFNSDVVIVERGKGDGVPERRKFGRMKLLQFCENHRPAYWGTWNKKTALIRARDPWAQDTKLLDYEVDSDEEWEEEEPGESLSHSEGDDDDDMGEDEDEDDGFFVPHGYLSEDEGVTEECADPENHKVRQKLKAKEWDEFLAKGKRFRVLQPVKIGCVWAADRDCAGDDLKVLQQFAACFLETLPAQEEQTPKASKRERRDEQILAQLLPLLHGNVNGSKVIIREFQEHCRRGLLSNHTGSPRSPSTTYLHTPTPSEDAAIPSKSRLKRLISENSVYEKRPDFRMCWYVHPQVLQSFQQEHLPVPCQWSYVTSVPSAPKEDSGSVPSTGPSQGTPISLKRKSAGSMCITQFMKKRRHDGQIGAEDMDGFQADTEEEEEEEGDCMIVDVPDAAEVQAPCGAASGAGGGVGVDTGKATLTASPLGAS
Sequence of UniProt O75956 (O75956 whole entry, looked up): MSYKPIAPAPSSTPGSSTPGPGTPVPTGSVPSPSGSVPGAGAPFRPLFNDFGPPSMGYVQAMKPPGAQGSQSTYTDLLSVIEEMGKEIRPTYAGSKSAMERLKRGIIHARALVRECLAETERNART
Sequence of UniProt Q9Y2V0 (Q9Y2V0 whole entry, looked up): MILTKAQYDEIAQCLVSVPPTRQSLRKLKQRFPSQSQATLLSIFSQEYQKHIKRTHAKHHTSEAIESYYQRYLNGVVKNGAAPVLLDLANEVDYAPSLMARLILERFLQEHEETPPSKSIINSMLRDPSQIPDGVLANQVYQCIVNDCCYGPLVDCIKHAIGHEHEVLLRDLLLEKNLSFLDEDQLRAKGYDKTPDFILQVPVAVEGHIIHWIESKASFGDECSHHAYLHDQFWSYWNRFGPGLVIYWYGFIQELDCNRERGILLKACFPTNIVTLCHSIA
Sequence of UniProt Q14746 (Q14746 whole entry, looked up): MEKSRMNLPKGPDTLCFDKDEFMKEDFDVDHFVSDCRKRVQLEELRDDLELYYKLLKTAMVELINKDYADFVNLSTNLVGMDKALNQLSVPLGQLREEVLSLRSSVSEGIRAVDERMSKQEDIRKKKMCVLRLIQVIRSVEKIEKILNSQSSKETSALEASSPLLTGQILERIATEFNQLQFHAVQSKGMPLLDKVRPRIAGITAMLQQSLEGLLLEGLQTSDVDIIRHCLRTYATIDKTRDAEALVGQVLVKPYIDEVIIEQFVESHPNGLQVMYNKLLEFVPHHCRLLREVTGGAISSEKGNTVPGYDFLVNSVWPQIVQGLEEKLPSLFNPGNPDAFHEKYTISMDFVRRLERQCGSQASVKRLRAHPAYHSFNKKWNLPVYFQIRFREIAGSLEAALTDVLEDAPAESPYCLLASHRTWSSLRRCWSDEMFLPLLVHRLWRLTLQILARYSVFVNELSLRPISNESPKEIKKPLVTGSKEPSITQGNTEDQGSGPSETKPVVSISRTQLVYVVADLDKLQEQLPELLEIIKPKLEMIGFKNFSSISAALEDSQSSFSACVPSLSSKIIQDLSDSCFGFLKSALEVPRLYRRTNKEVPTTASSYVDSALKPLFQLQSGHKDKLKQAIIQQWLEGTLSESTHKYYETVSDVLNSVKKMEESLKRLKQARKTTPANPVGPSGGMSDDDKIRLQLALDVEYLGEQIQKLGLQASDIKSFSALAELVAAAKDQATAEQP
Sequence of UniProt O75503 (O75503 whole entry, looked up): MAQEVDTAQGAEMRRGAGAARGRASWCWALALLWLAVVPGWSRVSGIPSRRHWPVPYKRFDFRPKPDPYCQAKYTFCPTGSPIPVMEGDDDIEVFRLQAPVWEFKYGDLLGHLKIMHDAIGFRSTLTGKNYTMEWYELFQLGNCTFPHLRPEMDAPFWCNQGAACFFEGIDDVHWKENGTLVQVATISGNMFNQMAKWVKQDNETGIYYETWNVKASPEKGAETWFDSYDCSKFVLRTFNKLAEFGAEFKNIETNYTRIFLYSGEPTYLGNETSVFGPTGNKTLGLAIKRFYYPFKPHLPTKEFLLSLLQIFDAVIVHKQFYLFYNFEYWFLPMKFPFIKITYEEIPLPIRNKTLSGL
Sequence of UniProt Q16740 (Q16740 whole entry, looked up): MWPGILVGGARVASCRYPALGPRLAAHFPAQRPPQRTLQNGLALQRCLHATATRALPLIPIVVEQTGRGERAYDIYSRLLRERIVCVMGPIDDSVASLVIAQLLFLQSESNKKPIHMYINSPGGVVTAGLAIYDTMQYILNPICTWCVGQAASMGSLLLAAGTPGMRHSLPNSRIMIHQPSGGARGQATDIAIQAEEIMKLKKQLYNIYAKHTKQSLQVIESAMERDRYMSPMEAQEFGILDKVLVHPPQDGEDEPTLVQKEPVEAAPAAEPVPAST
Sequence of UniProt P51636 (P51636 whole entry, looked up): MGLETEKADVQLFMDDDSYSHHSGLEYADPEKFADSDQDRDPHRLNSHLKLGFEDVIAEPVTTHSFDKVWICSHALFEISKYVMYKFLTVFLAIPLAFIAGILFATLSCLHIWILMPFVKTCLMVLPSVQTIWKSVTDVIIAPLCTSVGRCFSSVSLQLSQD
Sequence of UniProt P46527 (P46527 whole entry, looked up): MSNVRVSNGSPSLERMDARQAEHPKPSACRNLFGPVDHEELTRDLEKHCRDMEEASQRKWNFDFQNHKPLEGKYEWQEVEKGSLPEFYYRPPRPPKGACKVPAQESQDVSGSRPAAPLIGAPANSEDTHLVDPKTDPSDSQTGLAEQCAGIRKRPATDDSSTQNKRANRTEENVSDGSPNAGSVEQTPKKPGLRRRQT

log2 fold change, inactive:
CLUH, A0A494C0R8 -0.016
CHAF1A (UniProt Q13111) 0
CCNC (UniProt P24863) 0.071
CLPP (UniProt Q16740) -0.023
COX7B (UniProt P24311) 0.045
CLN5 (UniProt O75503) 0.023
CAV2 (UniProt P51636) -0.165
CDK5 (UniProt Q00535) 0.008
CLTB (UniProt P09497) 0.053
COG2 (UniProt Q14746) -0.232
C15orf41 (UniProt Q9Y2V0) 0.105
CNOT4 isoform 9 (UniProt O95628) 0.09
C19orf54 (UniProt Q5BKX5) 0.008
CLASP2 (UniProt O75122) 0.027
CDCA2 (UniProt Q69YH5) 0.023
CDK2AP2 (UniProt O75956) -0.087
CDKN1B (UniProt P46527) 0.023
CLUH (UniProt O75153) 0.107
CDK17 isoform 2 (UniProt Q00537) 0.101
CENPE (UniProt Q02224) 0.046
CLSPN (UniProt Q9HAW4) 0.028
CLPTM1L (UniProt Q96KA5) 0.051
CMTM3 (UniProt Q96MX0) 0.021
CDC25B isoform 4 (UniProt P30305) 0.068
